This is a sample that favours compounds with a hit; in the whole collection about 3.8% have one here.
S2 tox: Viability Counterscreen for Primary qHTS for Inhibitors of ATXN expression; S2 cells (HEK-293 line with an ATXN2-luciferase reporter) viability, CellTiter-Fluor protease fluorescence, 24 h; actives 0.49% (n = 400,000); Potency, µM (highest dose often 56.7 µM), hits mostly cytotoxic; note: nearly all actives have a fitted effect of over 40% in size
A549 tox-1: Nrf2 qHTS screen for inhibitors: counterscreen for cytotoxicity. Potency, µM (highest dose often 46 µM), without a hit: top-dose activity change, negative = cytotoxicity, actives largely listed as inhibitors. actives 0.16% (n = 390,000). A549 ARE-Fluc cells, CellTiter-Fluor viability, 18-24 h; note: % is set by controls: 0 for no effect and ±100 for the full control effect
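Cytotoxicity counterscreen: CellTiter-Fluor fluorescence was measured in A549 ARE_Fluc cells after 18-24 h of compound exposure in a concentration series. The subsequent BugLite luminescent read reports ARE-luciferase activity.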
Nrf2 inh: Nrf2 qHTS screen for inhibitors. A549 ARE-Fluc reporter, luciferase luminescence, 18-24 h. Potency, µM (titrated, usually from 46 µM), inactives show at the highest dose activity change, negative = inhibition, actives largely listed as inhibitors. actives 2.1% (n = 360,000). AID 504444, 2011; note: % is set by controls: 0 for no effect and ±100 for the full control effect; nearly all actives have a fitted effect of over 60% in size
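Concentration-response testing used A549 ARE_Fluc cells at 5000 cells/well. Following an 18-24 h compound incubation, viability was read by fluorescence (Ex 405/Em 525) and luciferase output by luminescence.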
TGFb SMAD3 inh: qHTS for Inhibitors of TGF-b. HepG2 CAGA-GFP TGF-b/SMAD3 reporter, GFP fluorescence, 18 h; TGF-beta stimulated, 500 pg/mL final. Potency, µM (doses to about 46.1 µM), inactives show at the top dose activity, negative = inhibition, actives largely listed as inhibitors. actives 1.2% (n = 410,000). AID 588855, 2011; note: % is set by controls: 0 for no effect and ±100 for the full control effect; nearly all actives have a fitted effect of over 65% in size
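Inhibition was scored as loss of TGF-beta-induced (500 pg/mL final, 18 hours, 37 degrees C) GFP in HEPG2 cells carrying a CAGA-GFP reporter, in DMEM with 1% FBS. Well GFP was summed per cell; Activity was normalised to unstimulated and stimulated DMSO wells, then concentration-response fitting.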
HepG2 tox: qHTS for Inhibitors of TGF-b: Cytotox Counterscreen; HepG2 CAGA-GFP viability, ATP luminescence, 18 h; Potency, µM (doses to about 46.1 µM), for inactives: at the top dose activity change, negative = cytotoxicity, actives largely listed as cytotoxic; actives 0.76% (n = 410,000)
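CellTiter-Glo luminescence gave cytotoxicity after 18 hours at 37 degrees C. The cells were HepG2 CAGA-GFP in 1% FBS DMEM, stimulated with 500 pg/mL TGF-beta after compound addition. %Activity was normalised to no-cell wells (complete cell-killing) and DMSO (no toxicity), and curves were fitted and classified.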
ATXN2 expr inh: Primary qHTS for Inhibitors of ATXN expression | HEK-293 ATXN2-luciferase reporter, luminescence, 24 h | Potency, µM (titrated, usually from 57 µM), for the others: top-dose activity change, negative = inhibition, usual class: inhibitors | actives 0.72% (n = 360,000); note: % is set by controls: 0 for no effect and ±100 for the full control effect; nearly all actives have a fitted effect of over 55% in size
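qHTS (up to 57 uM final) was run with 24 h compound exposure of reporter cells at 37 °C. Each well was multiplexed: SteadyGlo luminescence measured ATXN2-luciferase expression after a fluorogenic Gly-Phe-AFC viability readout (25 uM final).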
FLuc enzyme inh: Nrf2 qHTS screen for inhibitors: Purified Fluc Biochemical Counterscreen for Hit Validation | shares compounds with Nrf2 inh | purified firefly luciferase, luminescence inhibition | Potency, µM (top dose mostly 57.5 µM), for the others: at the top dose activity change, negative = inhibition, actives largely listed as inhibitors | actives 4% (n = 1,400); note: % is set by controls: 0 for no effect and ±100 for the full control effect; nearly all actives have a fitted effect of over 65% in size
Target sequence (P08659 whole entry, looked up): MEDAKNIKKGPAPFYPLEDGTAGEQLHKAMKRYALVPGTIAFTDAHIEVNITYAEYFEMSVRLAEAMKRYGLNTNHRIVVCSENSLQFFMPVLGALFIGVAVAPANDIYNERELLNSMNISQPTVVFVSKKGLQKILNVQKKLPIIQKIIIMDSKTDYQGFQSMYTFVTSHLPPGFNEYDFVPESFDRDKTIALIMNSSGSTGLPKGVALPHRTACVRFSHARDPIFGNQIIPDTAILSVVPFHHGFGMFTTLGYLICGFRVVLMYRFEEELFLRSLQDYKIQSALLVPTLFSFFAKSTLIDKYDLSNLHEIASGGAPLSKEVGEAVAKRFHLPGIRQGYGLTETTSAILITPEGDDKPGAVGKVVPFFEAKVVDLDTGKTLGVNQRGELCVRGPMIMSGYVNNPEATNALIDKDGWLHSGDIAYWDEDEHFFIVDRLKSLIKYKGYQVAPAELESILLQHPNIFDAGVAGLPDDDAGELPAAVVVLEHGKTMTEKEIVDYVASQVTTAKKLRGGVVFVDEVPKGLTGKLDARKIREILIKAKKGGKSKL
A549 tox-2: Nrf2 qHTS screen for inhibitors: A549 ARE-Fluc Cytotoxicity Counterscreen for Hit Validation | shares compounds with Nrf2 inh | A549 ARE-Fluc cells, cytotoxicity counterscreen | Potency, µM (doses to about 46.1 µM), for the others: at the highest dose activity change, negative = cytotoxicity, hits mostly inhibitors | actives 2% (n = 1,400);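 note: cells exposed to compounds for 18 to 24 hours; % is set by controls: 0 for no effect and ±100 for the full control effect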
ARE-Fluc inh: Nrf2 qHTS screen for inhibitors: Nrf2 A549 ARE-Fluc Confirmation Assay for Hit Validation | shares compounds with Nrf2 inh | A549 ARE-firefly luciferase reporter, luminescence | Potency, µM (highest dose often 46.1 µM), for inactives: top-dose activity change, negative = inhibition, usual class: inhibitors | actives 74% (n = 1,400); note: % is set by controls: 0 for no effect and ±100 for the full control effect; nearly all actives have a fitted effect of over 65% in size
The depositor's hits bear a star; i = inactive; ? = inconclusive; · = no result given. Calls come from the whole dose curve; as a rule, active = well fitted curve in the direction sought with a large enough effect; inconclusive = small, poorly fitted or top-dose-only effect, or another doubt; inactive = no such curve, though single readings can be large; an effect the other way counts as inactive or inconclusive. Potency is the fitted concentration of half-maximal effect.

SMILES	S2 tox	A549 tox-1	Nrf2 inh	TGFb SMAD3 inh	HepG2 tox	ATXN2 expr inh	FLuc enzyme inh	A549 tox-2	ARE-Fluc inh
CC(=O)Nc1sc2c(c1-c1nc3ccccc3s1)CCN(C(C)C)C2	?	-10.5%	6.51µM*	?	-29.1%	5.32µM*	0.4%	-27.0%	6.51µM*
Cc1ccc(S(=O)(=O)Nc2nc3ccccc3nc2NCc2ccco2)cc1	i	-4.1%	?	-7.1%	-33.3%	142.0%	·	·	·
CNc1ccccc1C(C)(C)c1cc(-c2cccc(Br)c2)no1	i	-22.3%	?	-25.1%	-21.7%	-31.7%	·	·	·
CC(C)(C)c1ccc(-c2noc(CCC(=O)Nc3cccc(Cl)c3)n2)cc1	i	1.5%	0.146µM*	-7.6%	-16.3%	?	?	1.2%	·
CC(C)(C)NC(=S)NC1CC1	i	0.2%	10.5%	-1.7%	13.8%	6.4%	·	·	·
CC(C)=CC(=O)O[C@@H]1Cc2cc3ccc(=O)oc3cc2OC1(C)C	i	-0.1%	?	-14.2%	-13.6%	?	·	·	·
CN(C)C(CNC(=O)c1cc(-c2ccco2)nc2ccccc12)c1ccccc1 (stereo not given)	i	-10.7%	?	-8.8%	-6.8%	1.1%	·	·	·
Cc1cc(N2CCN(S(=O)(=O)c3ccc(Cl)cc3)CC2)c2ccccc2n1	?	-21.8%	20.6µM*	14.1µM*	10µM*	?	·	·	·
O=c1nc2n(CCO)c3ccccc3cc-2c(=O)[nH]1	·	18.9%	5.2%	-2.0%	8.4%	-2.8%	·	·	·
COc1ccc(Br)c(C=O)c1OS(=O)(=O)c1ccc(C)cc1	i	·	·	-0.3%	-7.3%	·	·	·	·
COc1ccc(CCN(C)C(=O)c2cccc(S(=O)(=O)N3CCN(c4ccc(F)cc4)CC3)c2)cc1OC	?	-11.0%	7.31µM*	11.2µM*	-38.8%	·	-1.0%	-9.2%	5.17µM*
COCCn1c(C)cc(C(=O)CSc2n[nH]c(N)n2)c1C	i	-4.7%	10.5%	-8.0%	-11.5%	11.9%	·	·	·
CCN(CC)S(=O)(=O)c1ccc(/C=C/C(=O)Nc2ccc(Br)cc2F)cc1	?	-2.9%	9.2µM*	?	-7.5%	?	-8.7%	-1.7%	4.61µM*
O=C1NC(=O)C2(CCCCCCC2)N1	i	-3.4%	-0.3%	2.1%	20.8%	-6.0%	·	·	·
CC(C)(C)c1ccc(C(=O)NCC(c2cccs2)S(=O)(=O)c2cccs2)cc1 (stereo not given)	?	?	·	-6.7%	-16.1%	-37.6%	·	·	·
O=[N+]([O-])c1ccc(C[n+]2cccc3c4ccccc4ccc32)cc1	?	?	3.66µM*	-11.3%	-7.2%	·	1.8%	-0.7%	3.66µM*
O=C(NNc1ccnc2cc(Cl)ccc12)C1CCCCC1	i	-17.3%	3.26µM*	-25.8%	16.3%	?	?	-13.1%	2.59µM*
CCC(=O)Nc1ccc(-c2nnc(SCc3ccccc3)n2C)cc1	·	·	·	-1.7%	-14.4%	·	·	·	·
Cn1cc(/C=C/c2cc[n+](C)cc2)c2cc(F)ccc21	·	?	1.64µM*	124.5%	-23.4%	?	1.3%	-26.3%	1.64µM*
Cc1c(C(C)NC(=O)c2cc(COc3cccc4cnccc34)on2)cnn1C (stereo not given)	i	-16.7%	8.2µM*	-10.2%	-22.3%	·	-13.6%	1.4%	7.31µM*
O=C(CSc1nc(=O)n(CCCN2CCOCC2)c2c1CCCC2)Nc1cccc(Cl)c1	i	1.0%	-3.0%	?	-3.2%	-5.5%	·	·	·
NCCCn1c(C(=O)c2ccc(Cl)cc2)c2ccc(C(F)(F)F)cc2[n+]1[O-]	i	-7.0%	11.4%	18.2%	-46.3%	4.7%	·	·	·
Cc1ncoc1C(=O)NC1CCCc2c1cnn2-c1ccc(C(C)(C)C)cc1 (stereo not given)	i	?	2.31µM*	?	-28.3%	?	?	-6.1%	5.17µM*
COc1cc(=O)n2c(c1C(=O)N(C)Cc1nonc1C)CCN(Cc1ccc(F)cc1)CC2	i	·	·	·	·	·	·	·	·
COc1ccc(S(=O)(=O)N(C(=O)c2ccncc2)c2ccc3oc(C)c(C(C)=O)c3c2)cc1	·	0.0%	5.8µM*	?	-24.6%	·	-2.1%	0.0%	?
OCC[C@@H]1C[C@H](O)[C@@H](O)[C@]2(OCCc3cc(Cl)ccc32)O1	i	·	·	-4.2%	-5.0%	2.3%	·	·	·
CCCCN(C(=O)CSc1ncn[nH]1)c1c(N)n(Cc2ccccc2)c(=O)[nH]c1=O	i	0.5%	1.3%	-3.6%	-18.5%	4.5%	·	·	·
Cc1cc(/C=C2\SC(N)=NC2=O)c(C)n1-c1ccc(F)cc1	i	20.7%	?	-10.3%	12.6µM*	17.1%	·	·	·

Source: PubChem BioAssay (National Center for Advancing Translational Sciences (NCATS))
